Source: PubChem BioAssay

Test system: Sam68 (KHDRBS1)
Assay: compounds binding KHDRBS1 protein – biochemical, small-molecule microarray, 635 nm fluorescence, primary screen (AID 1125);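 also: score merges 667 nm channel intensity with signal to noise over triplicate slides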
Details: higher = more signal

SMILES | composite z-score
NCCCCCNC(=O)[C@H]1C[C@H]2C(=O)NCC(=O)N2[C@H]1c1cccc(OCCO)c1 | 1.32
CN1C=C(C(=O)OCCS(C)(=O)=O)C(C(=O)OCCS(C)(=O)=O)=CC(CCCO)=CC1C1CC1 (stereo not given) | -0.0704
COCCOC(=O)N1C(=O)[C@@]2(c3cc(C#CC4=CCCCC4)ccc31)[C@H](C(=O)NC[C@H](O)c1ccccc1)[C@H]1C(=O)O[C@H](c3ccccc3)[C@H](c3ccccc3)N1[C@@H]2c1ccc(O)cc1 | 1.29
CCCCCCCCCCC(O)C1C=CC2C(=O)N(Cc3ccccc3)C(=O)C2N1n1cnnc1 (stereo not given) | 1.11
Cc1ccccc1C(O)C1C=CC2C(=O)N(C)C(=O)C2N1N1CCCCC1 (stereo not given) | 1.32
CC(=O)NCCCC[C@@H]1NC(=O)[C@@H]2C[C@H](C(=O)NCCCCCCNC(=O)CS)[C@H](c3ccc(O)cc3)N2C1=O | 0.464
C=CCOC(=O)[C@H]1[C@@H]2C(=O)O[C@@H](c3ccccc3)[C@@H](c3ccccc3)N2[C@@H](c2ccc(OCCOC(=O)[C@@H]3C[C@@H]4C(=O)N5CCC[C@H]5C(=O)N4[C@@H]3c3ccc(O)cc3)cc2)[C@]12C(=O)Nc1ccccc12 | 1.33
C=CCC(OC(C)=O)[C@@H]1[C@@H](N(Cc2ccc(-c3ccccc3)cc2)C(=O)Cc2ccc(OC)cc2)c2cc(OCCCO)ccc2N1C(=O)c1ccc2ccccc2n1 (stereo not given in full) | -0.959
COC(=O)C(CC#Cc1ccc2c(c1)[C@]1(C(=O)N2)[C@H](C(=O)NC[C@H](O)c2ccccc2)[C@H]2C(=O)O[C@H](c3ccccc3)[C@H](c3ccccc3)N2[C@@H]1c1ccc(OCCO)cc1)C(=O)OC | 1.27
COc1ccc(C(O)C2C=CC3C(=O)N(c4ccccc4)C(=O)C3N2Nc2ccc([N+](=O)[O-])cc2)cc1OCc1ccccc1 (stereo not given) | 1.16
CC(=O)NCCCC[C@@H]1NC(=O)[C@@H]2C[C@H](C(=O)NCCCCN(C)C)[C@H](c3ccc(O)cc3)N2C1=O | -0.781
CC(C)C(=C=CC[C@H](O)c1cccc(OCCO)c1)C[C@H](O)COCc1ccccc1 | 0.166
CC(C)C(=C=CC[C@@H](O)c1ccccc1OCCO)C[C@@H](O)c1ccccn1 | 0.95
O=C1O[C@@H](c2ccccc2)[C@@H](c2ccccc2)N2[C@@H](c3ccccc3OCCO)[C@]3(C(=O)Nc4ccc(C#CC5(O)CCCCCC5)cc43)[C@@H](C(=O)Nc3nc4ccccc4s3)[C@H]12 | 1.02
C=CCN1C(=O)[C@]2(O[C@H](CCO)[C@@H]([Si](C)(C)c3ccc(OC)cc3)[C@@H]2C)c2cc(NC(=O)[C@H](C)O)ccc21 | 1.31
